Data as given in ChEMBL document CHEMBL3988442, “University of Dundee, Small-Polar-MMV Screening Library” (2021).
About 900 (1.7%) of roughly 53,000 compounds showed an effect of 50% or more. The sample as a whole holds a higher share of strong results than the screen did.

system: Mycobacterium tuberculosis; assay: Cornell - Phenotypic assay to identify agents that inhibit growth of Mycobacterium tuberculosis; assay type: functional; design: scale not given: direction of the effect not stated beside the values; settings: 10 mM as filed; unlikely as a test dose

Row | SMILES | Percent Effect
1 | Cc1cc(-c2cnc(N3CCOCC3)nc2-c2cccnc2C)on1 | 6.202%
2 | O=C(O)c1ccc(CN2CCCC(Cc3ccn[nH]3)C2)cc1 (stereo not drawn) | 18.19%
3 | COc1cccc(-c2nc(CNC(C)Cn3cccn3)cs2)c1 (stereo not drawn) | 32.64%
4 | CCN(CC1CCCN(CCc2cccc(OC)c2)C1)C(=O)CCSC (stereo not drawn) | -29.92%
5 | COCCO[C@@H]1CCN(C(=O)c2ccnnc2)[C@H]1Cc1cnn(C)c1 | 2.018%
6 | CCn1nc(C)c(C(=O)NCc2csc(C3CC3)n2)c1C | 69.61%
7 | CC(C)NC(=O)c1csc(NC2CC2)n1 | 29.51%
8 | Cc1ncc2c(n1)CN(CC(=O)Nc1c(C)nn(C)c1C)CC2 | -7.381%
9 | CN1CCN(C(=O)CCn2ncc3ccccc32)CC(C(N)=O)C1 (stereo not drawn) | 40.84%
10 | CC(C)(O)CN1CCN(C(=O)c2cc3ccccc3c(=O)[nH]2)CC1 | 11.41%
11 | CC(C)c1ncncc1C(=O)N1CCN(Cc2ccsc2)CC1 | 5.12%
12 | O=C(O)c1c(Cl)ncn1-c1cccc2ccccc12 | 19.97%
13 | O=C(NC1CCCN(Cc2c(F)cccc2F)C1)c1cc[nH]n1 (stereo not drawn) | -25.78%
14 | CC(C)=CCN1C[C@@H]2CN(C(=O)c3ccc(CO)cc3)C[C@]2(C(=O)O)C1 | 22.99%
15 | O=C(CC1CCc2ccccc21)N1CCC(C(=O)O)(n2ccnc2)CC1 (stereo not drawn) | -2.815%
16 | COC1CCCN(C2CCN(c3cccc(-c4csc(C)n4)c3)CC2)C1 (stereo not drawn) | -0.3551%
17 | CCCNC(=O)NC(=O)CNC(C)(C)c1ccc2c(c1)OCCO2 | 101.9%
18 | COc1ccc(CNc2ncc(-c3cc(C)no3)c(C(C)C)n2)cc1 | 36.58%
19 | CC(C)Oc1cccc(C(O)CNC(=O)CCc2ccncc2)c1 (stereo not drawn) | 31.72%
20 | Cc1nc(C(C)N2Cc3ncccc3C2=O)cs1 (stereo not drawn) | 12.56%
21 | CCNC(=O)N(Cc1cccc(OC)c1)C1CCC(O)CC1 (stereo not drawn) | 21.75%
22 | CCOCC(=O)N1C[C@@H]2CC[C@H](Oc3ccccc3)[C@@H]2C1 | -14.06%
23 | CCS(=O)(=O)N1CCc2ccc(NC(=O)Nc3ccccc3)cc21 | 24.03%
24 | CC(C)CNc1cc(-c2c[nH]nc2C2CCN(C(=O)C3CC3)C2)ccn1 (stereo not drawn) | 30.66%
25 | O=C(COc1coc(CN2CCCCCC2)cc1=O)c1ccccc1 | -10.82%

Row | SMILES | Percent Effect
26 | COC(=O)C(NC(=O)COC1CCCCC1)c1ccccc1 (stereo not drawn) | 43.33%
27 | COCCN1C[C@H]2CCN(C(=O)c3cc(C)on3)CC[C@H]2S1(=O)=O | -32.34%
28 | COCc1nnc(C(=O)N2CCC(N3CCCCC3)CC2)o1 | -29.51%
29 | CCc1cc(=O)[nH]c(NC2CCN(S(=O)(=O)c3ccccc3)CC2)n1 | 69.51%
30 | Fc1cccc(N2C[C@H]3CCN(c4cccnc4)C[C@H]3C2)c1.O=C(O)C(F)(F)F | 50.35%
31 | CCOc1cccc2c1OCC(C(=O)NS(=O)(=O)c1ccc(C)s1)=C2 | 107.6%
32 | Cc1cccc2nc(CNC(=O)N3CCC(N4CC=CC4)C3)cn12 (stereo not drawn) | 20.26%
33 | O=C1[C@H]2CCCC[C@H]2C(=O)N1c1cnn(Cc2cccc(F)c2)c1 | 24.19%
34 | COc1ccc(N(c2ccc(C)cc2)c2ccc(C(=O)O)s2)cc1 | 2.836%
35 | CC(C)c1noc(C[S+]([O-])CC(=O)Nc2cc(F)ccc2F)n1 (stereo not drawn) | 57.68%
36 | O=C(O)c1cnc(N2CCCC2)nc1COc1ccc(F)cc1 | 38.38%
37 | O=C(c1ccccn1)N1CCC(Oc2cccnc2)CC1 | -17.68%
38 | Cn1ncc2c1NC(=O)CC2c1ccccc1Cl (stereo not drawn) | -9.252%
39 | CCCN1CCc2nc(N3CCOCC3)nc(NC(C)C)c2C1 | 29.26%
40 | COCc1nc(C(=O)N2CCCC(n3nc(C)cc3C)C2)cs1 (stereo not drawn) | -24.43%
41 | Cc1cc(C)nc(C2CCCN2C(=O)c2cnccn2)n1 (stereo not drawn) | -1.129%
42 | CCS(=O)(=O)Nc1cnn(Cc2cccc(C)c2)c1 | 56.26%
43 | C=Cn1ncc(CN2C[C@@H]3CCCN3C[C@@H]2CCSC)c1C | -11.11%
44 | CC(C)CC(C)NC1CCN(c2cccc(-c3cscn3)c2)CC1 (stereo not drawn) | 2.317%
45 | Cc1nn(CCCNC(=O)C2CCN(S(C)(=O)=O)CC2)cc1Br | 34.63%
46 | Cn1nccc1NC(=O)CN1CCc2sccc2C1 | -1.554%
47 | COc1ccccc1OCCN(C)c1cc(C)nc(N)n1 | -1.717%
48 | CC1=N[C@@]2(CC[C@@H]3CN(C(=O)NCc4ccccc4C)C[C@@H]32)C(=O)N1 | 15.83%
49 | Cn1cc(CC(=O)N2CCCC(c3cc(C(F)(F)F)[nH]n3)C2)cn1 (stereo not drawn) | -14.78%
50 | CS(=O)(=O)c1ccc(-c2ccccc2C(=O)O)cc1 | -4.334%

Row | SMILES | Percent Effect
51 | CC(C)c1ncc2c(n1)CN(Cc1nc(-c3cccs3)no1)CC2 | 53.42%
52 | CCCN(CC(F)(F)F)S(=O)(=O)c1cc(C(N)=O)n(C)c1 | -26.73%
53 | O=C(CCCOc1ccccc1)N1CCCC1Cn1cccn1 (stereo not drawn) | -5.631%
54 | CNCC(=O)N1CCC(c2cccc(Oc3ccccc3)n2)CC1 | 5.467%
55 | CN(C)S(=O)(=O)N1CC(c2ccnc(Nc3ccccn3)n2)C1 | 25.46%
56 | CN[C@@H]1CCC[C@@H](Oc2ccccc2Oc2ccc(C)cc2)[C@@H]1O | 74.11%
57 | O=C(NCc1ccccc1)N1CCC(Oc2ncccc2Br)CC1 | -14.28%
58 | O=C(N1CCOCC1)N1C[C@H]2CN(Cc3nccs3)C[C@H]2C1.O=C(O)C(F)(F)F | 17.29%
59 | Cc1nnsc1C(=O)N1CCC(c2nc3ccccc3[nH]2)CC1 | 0.6445%
60 | CCCc1nc2c(c(C)c(C)n2Cc2cccnc2)c(N)c1CC | 0.8008%
61 | CC1(c2ccccc2)CCCN(Cc2cncn2C2CCCC2)C1 (stereo not drawn) | 105.1%
62 | CCn1nc(C)c(CNC(=O)c2nnc3ccc(Cl)cc3n2)c1C | 64.24%
63 | CC1=C(C(=O)N2CCOC(Cc3cccc(C(F)(F)F)c3)C2)OCCO1 (stereo not drawn) | 22.58%
64 | COc1ccc(CN2CCN(c3ncc(Cl)cn3)CC2)cc1 | 15.9%
65 | Cc1cnn(C2CN(Cc3nnc(-c4ccccc4Cl)o3)C2)c1 | -48.85%
66 | FC(F)(F)c1ccc(-c2cc(NC3CCNCC3)nc3[nH]ccc23)nc1 | 3.154%
67 | Cc1nc(N2CCCC2)nc2c1CCN(Cc1ccco1)CC2.O=C(O)C(F)(F)F | 96.95%
68 | N#Cc1ccc(C(=O)O)nc1/C=C/c1cccc(Cl)c1 | -13.81%
69 | CCC(C)(C)n1nnnc1C(c1cccs1)N1CCc2ccccc2C1 (stereo not drawn) | 77.94%
70 | CCC1CNCc2cc3c(OC)ccc(OC)c3nc2O1 (stereo not drawn) | 6.248%
71 | Cc1ccc(S(=O)(=O)Nc2c(C)nc(N3CCCC3)nc2C)cc1 | 52.33%
72 | CN(C)CC(=O)N1CCN(C(=O)c2cccc3[nH]ncc23)CC1 | 11.64%
73 | COc1ccc(Cl)cc1-c1nc(N)nc(N)n1 | -5.371%
74 | CC(C)Nc1nc(N2CCCC2)nc2c1CN(c1ncc(F)cn1)CC2 | 82.11%
75 | CC(C)c1noc(CN(Cc2ccc(F)cc2)C2CC2)n1 | -14.54%

Row | SMILES | Percent Effect
76 | Cn1ncc2c(NCCCOc3cccnc3)nc(C3CCCC3)nc21 | -0.5342%
77 | CN1CCCC(c2cccc(-c3ccccc3F)n2)C1 (stereo not drawn) | 55.32%
78 | Cc1cccc(C(=O)N2C[C@@H](OCc3ccncc3)[C@@H]3OCCC[C@@H]32)n1.O=C(O)C(F)(F)F.O=C(O)C(F)(F)F | 29.52%
79 | FC(F)(F)c1cc(C2CCCN(c3cnccn3)C2)n2ccnc2n1 (stereo not drawn) | 5.193%
80 | O=C(Nc1nc(-c2ccccc2)ns1)N1CCC(F)CC1 | 13.41%
81 | COc1cccc(NC(=O)N2CC[C@@H]3CN(C)S(=O)(=O)[C@@H]3CC2)c1 | -43.46%
82 | O=C(O)C(F)(F)F.O=C([C@H]1C[C@@H]2CCN(c3cccc(F)c3)C[C@H]2O1)N1CCCC1 | 12.3%
83 | CCCC(=O)N(CCCN1CCOCC1)c1nc2c(Cl)cccc2s1.Cl | 9.811%
84 | c1cc(-c2cscn2)cc(N2CCC(NCCc3cccs3)CC2)c1 | 60.71%
85 | COc1cc(N2C[C@H]3CN(Cc4ccccn4)C[C@H]3C2)ncn1.O=C(O)C(F)(F)F | 8.566%
86 | CN1CC(=O)c2sc(NCCc3ccccc3)nc2C1 | -47.63%
87 | O=C(NCCC1COc2ccccc2O1)c1ccc(-c2cc[nH]n2)nc1 (stereo not drawn) | 70.18%
88 | CCc1cn[nH]c1C1CCN(c2cc(C)c3cc(OC)ccc3n2)CC1 | 4.644%
89 | COCCn1ccc2c(NC(=O)c3n[nH]c4c3CCCC4)cccc21 | 70.2%
90 | CC(=O)N1CCCC1CCc1ccc(Cl)nn1 (stereo not drawn) | 30.13%
91 | CN1CC(=O)N(c2ccsc2)CC12CCN(S(=O)(=O)c1ccccc1)C2.O=C(O)C(F)(F)F (stereo not drawn) | 4.283%
92 | CCCS(=O)(=O)N1CCCC(c2nc(-c3ccccc3)c[nH]2)C1 (stereo not drawn) | 56.46%
93 | Cc1noc(C)c1CN(Cc1cccs1)C1CCS(=O)(=O)C1 (stereo not drawn) | -24.86%
94 | CO[C@@H]1CN(C)S(=O)(=O)[C@@]12CCN(Cc1ccccc1)C2 | 9.469%
95 | COc1cc(NCc2ccc(Cl)cc2)c(-c2nn[nH]n2)cc1OC | 107.2%
96 | COCCC(=O)N1CCCC1c1nc(C)c2c(n1)N(C)C(=O)CC2 (stereo not drawn) | 9.481%
97 | O=C(O)COc1ccccc1CN1CCCC1c1ccncn1 (stereo not drawn) | -19.71%
98 | CNc1nc(C(=O)NCc2cccnc2N(C)C)cs1 | 28.41%
